The results in this text go back to PubChem BioAssay (Tox21).

Molecules are shown by their SMILES. “And” between values parts separate entries of the source, which are not always exact repeats. Equal entries are not always repeated. Inconclusive results are not listed. A structure can be active in one record and inactive in another. The source made the active and inactive calls. Unless noted, the call rests on the fitted dose curve; in most records, active means well fitted curve in the direction sought with a large enough effect in the repeat runs; inconclusive means weak or mixed curves; inactive means no such curve, though single readings can be large; an effect the other way counts as inactive or inconclusive.

A short description of assay [1]: qHTS assay for small molecule agonists of the p53 signaling pathway (AID 651631; calls by dose curve; further: nearly all actives have a fitted effect of over 15% in size; further: potency means the concentration at half of the fitted maximal effect). The method, boiled down: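 Stably transfected HCT-116 cells (beta-lactamase behind p53 response elements) get compounds after a 5 h settling period; 16 h later at 37 °C, FRET substrate is loaded and fluorescence read after 2 h.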
A short description of assay [2]: qHTS assay for small molecule agonists of the p53 signaling pathway - cell viability (AID 651633; calls by dose curve;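 further: p53RE-bla HCT reporter cells with a stable beta-lactamase p53 reporter; series mostly up to about 83 µM; nearly all actives have a fitted effect of over 30% in size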). The method, boiled down: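 Viability counter-read: CellTiter-Glo luminescence (30 min, room temperature) in the same p53RE-bla plates. These plates had been exposed to compounds for 16 h at 37 C.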
Background: In qHTS, concentration-response curves come from the screen itself.

The nature of assay [3]: qHTS assay for small molecules that induce genotoxicity in human embryonic kidney cells expressing luciferase-tagged ATAD5 - cell viability (AID 651634; calls by dose curve; further: nearly all actives have a fitted effect of over 25% in size). The essentials:
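Cells (HEK293T, luciferase-tagged ATAD5) are seeded at 2,000 per well, dosed with compound or DMSO vehicle, and incubated 15.5 hr at 37C and 5% CO2. CellTiter-Fluor is added for 30 min before fluorescence is measured.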

The nature of assay [4]: qHTS assay for small molecule disruptors of the mitochondrial membrane potential - cell viability (AID 720634; calls by dose curve;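 further: human HepG2 liver cancer cells; series mostly up to about 83 µM; nearly all actives have a fitted effect of over 20% in size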). The essentials: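 Cytotoxicity was measured by ATP quantitation in HepG2 wells that had first been treated with compound for 1 hr and stained with m-MPI dye; CellTiter-Glo incubation was 30 min at room temperature.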
Assay [5] in a line: qHTS assay for small molecule disruptors of the mitochondrial membrane potential (AID 720635). Further: potency means the concentration at half of the fitted maximal effect. The essentials:
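Mitochondrial membrane potential tracked with Mito-MPS dye, red aggregates (ex 540/em 590 nm) against green monomers (ex 490/em 535 nm). Compound treatment 1 hr at 37C, dye 30 min in HepG2.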

The nature of assay [6]: qHTS assay to test for compound auto fluorescence at 535 nm (green) in HepG2 cells (AID 720675).
Assay [7] in a line: qHTS assay to test for compound auto fluorescence at 590 nm (red) in HEK293 cells (AID 720679). The essentials:
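Red-channel autofluorescence (Ex/Em 540/590 nm; Rose Bengal sodium reference) was measured after overnight 37C, 5% CO2 exposure of attached HEK293 cells, 2,000 per well in medium with 10% dialyzed FBS.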

Assay [8] can be described thus: qHTS assay to test for compound auto fluorescence at 590 nm (red) in HepG2 cells (AID 720674). The method, boiled down: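 Red autofluorescence (Ex/Em 540/590 nm, Rose Bengal sodium equivalents) was measured in HepG2 cells, 2,000 per well in MEM plus 10% FBS, plated overnight at 37 C. Readings were taken 1 hr after adding 23 nL compound or DMSO, at 37 C and 5% CO2.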

Assay [9] can be described thus: qHTS assay to test for compound auto fluorescence at 460 nm (blue) in HEK293 cells (AID 720678). The essentials: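 Blue-channel (Ex/Em 405/460 nm) intensity measured in HEK293 cultures after overnight compound exposure at 37C; signal expressed relative to triamterene. Cells plated 2,000 per well in 10% dialyzed FBS medium and allowed 4-5 hr to attach.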
A short description of assay [10]: qHTS assay for small molecules that induce genotoxicity in human embryonic kidney cells expressing luciferase-tagged ATAD5 (AID 651632). Further: nearly all actives have a fitted effect of over 15% in size. The method, boiled down: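 Cells were seeded at 2,000 per well, dosed with compound, and incubated 16 hr at 37C in 5% CO2. Luciferase activity was then quantified after a 30 min room-temperature incubation with Amplite.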
On the % scale 0 is the no-effect control and ±100 the full control effect.

Take `CNCC(=O)c1ccc(O)c(O)c1`: the Potency result in assay [1], in [2], in [3], in [4] and in [5] was “inactive” each time. Further, the call in assay [6] and in assay [7] was inactive.
Regarding `c1cc[c]([Hg][c]2ccccc2)cc1`, the Potency in assay [1] and in [5] was 15.4 µM (active) in each case. The Potency entry in [3] and in [4] was “inactive” in each case. The compound was called inactive in [8], in assay [6], in assay [9] and in [7].
Take `CC1CCCCC1NC(=O)Nc1ccccc1` (centres undefined): the Potency result in [1], in assay [3] and in assay [4] was “inactive” throughout. Further, in [5], the Potency was 21.7 µM (active). Besides, the compound was classed as inactive in assay [8], in [6], in assay [9] and in assay [7].
With `O=C(NCO)NCO`, the Potency result in [1], in [2], in assay [4] and in [5] was “inactive” in each case. The outcome in assay [8], in assay [6], in [9] and in assay [7] was inactive.
Regarding `O=[N+]([O-])c1ccc(CBr)cc1`, the Potency entry in assay [1], in assay [2], in assay [3] and in assay [4] was “inactive” in each case. The call in [8] and in [9] was inactive.
On to `CC(C)[N+](=O)[O-]`, for which the Potency entry in assay [1], in [2] and in assay [3] was “inactive” each time. Further, the compound was called inactive in assay [8], in [6], in assay [9] and in assay [7].
With `O=[N+]([O-])c1cccc2cccnc12`, the Potency entry in [1], in [2] and in assay [4] was “inactive” in each case. Besides, the result in assay [8], in assay [6] and in assay [7] was inactive.
As to `O=C(CCCN1CCC(n2c(=O)[nH]c3ccccc32)CC1)c1ccc(F)cc1`, the Potency entry in assay [1], in assay [2], in assay [3], in assay [4] and in assay [5] was “inactive” in each case. For the same compound, in assay [6], the fluorescence, % of fluorescein control is 0.0365% [at 18.6 µM] (inactive). The fluorescence, % of triamterene in [9] is 0.114% [at 18.6 µM] (inactive). For the same compound, in assay [7], the fluorescence, % of fluorescent control was 0.426% [at 18.6 µM] (inactive).
`CN/C(=N\[N+](=O)[O-])NCC1CCOC1` (centres undefined): the Potency result in assay [1], in [2], in [3] and in assay [4] was “inactive” throughout. Also, the result in [8], in assay [6] and in [7] was inactive.
For the compound `COC(=O)COc1ccc(Cl)cc1Cl`, the Potency entry in assay [1], in [2], in [3] and in [4] was “inactive” in each case. In addition, the call in [8], in assay [6], in assay [9] and in [7] was inactive.
Consider `CCCCCCBr`, for which the Potency entry in assay [1], in assay [2], in assay [4] and in assay [5] was “inactive” in each case. For the same compound, the compound was called inactive in [8], in assay [6], in assay [9] and in assay [7].
`CS(=O)(=O)c1cc(C(F)(F)F)ccc1C(=O)c1cnoc1C1CC1`: the Potency entry in assay [1], in assay [2], in [3], in assay [4] and in assay [5] was “inactive” in each case. In addition, the outcome in assay [8], in assay [6], in assay [9] and in assay [7] was inactive.
On to `ClC(Cl)C(Cl)Cl`, for which the Potency result in assay [1], in [3] and in assay [4] was “inactive” each time. The result in assay [8] and in assay [9] was inactive.
`O=C(O)c1ccc2[nH]cc(CCCCN3CC=C(c4ccccc4)CC3)c2c1`: the Potency entry in [1], in assay [3], in assay [4] and in assay [5] was “inactive” throughout. The call in assay [8], in [6], in assay [9] and in [7] was inactive.
`CC(C)(C)C(=O)C(Oc1ccc(Cl)cc1)n1cncn1` (centres undefined): the Potency entry in assay [1], in [2] and in assay [3] was “inactive” in each case. The result in assay [8], in assay [6], in assay [9] and in [7] was inactive.
Regarding `CC1CCC(=O)O1` (centres undefined), the Potency result in assay [1], in assay [2], in assay [3], in assay [4] and in [5] was “inactive” throughout. Moreover, the compound was classed as inactive in assay [8], in [6], in assay [9] and in assay [7].
In the case of `CCN(CC)C(=O)[C@@H]1C=C2c3cccc4[nH]cc(c34)C[C@H]2N(C)C1`, the Potency result in [1], in [2] and in assay [4] was “inactive” each time. In addition, the Potency in [5] is 8.98 µM (active) and 6.68 µM (active). The compound was called inactive in [8], in assay [9] and in assay [7].
Turning to `CC(CC(C#N)(c1ccccc1)c1ccccc1)N(C)C` (centres undefined), the Potency result in [1], in [2], in assay [3] and in assay [4] was “inactive” in each case. Also, the call in [9] and in [7] was inactive.
Turning to `CCOC(=O)/C=C(C)/C=C/C[C@@H](C)CCCC(C)C`, the Potency entry in assay [1], in assay [2], in [3] and in assay [4] was “inactive” in each case. The Potency result in [5] is “inactive and 54.5 µM (active)”. Also, the call in [8], in assay [6] and in assay [7] was inactive.
In the case of `CC(C)(C)NCC(O)c1cc(Cl)c(N)c(Cl)c1` (centres undefined), the Potency in assay [1] is 1.33 µM (active). The Potency entry in assay [3] and in [4] was “inactive” each time. The compound was called inactive in assay [8], in [6] and in assay [7].
Consider `O=[N+]([O-])c1cc(Cl)c(Cl)c(Cl)c1`, for which the Potency entry in assay [10], in [2], in [3] and in assay [4] was “inactive” throughout. The result in [8], in assay [6], in assay [9] and in [7] was inactive.
